# Assay outcomes as filed in PubChem BioAssay.
# IL-1B inflam inh: qHTS for Inhibitors of Inflammasome Signaling: IL-1-beta AlphaLISA Primary Screen; THP-1 LPS/ATP IL-1B secretion, AlphaLISA, 16 h; active compounds read low; activity change, % at 57.5 µM; 360,000 compounds, 4.7% hits; in the data active = activity change below about -50%; inconclusive = mostly about -30% to -49%
#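 THP-1 cells pretreated 1 hr with compounds (up to 57.5 uM final), then stimulated with LPS (250 ng/mL final) plus ATP (1.25 mM final); secreted IL-1B measured by AlphaLISA after 16 hr, decreased signal indicating inhibition.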
# ELG1 repair inh: qHTS screen for small molecules that inhibit ELG1-dependent DNA repair in human embryonic kidney (HEK293T) cells expressing luciferase-tagged ELG1; HEK293T ELG1-luciferase reporter, luminescence, 16 h; DNA damage induced by 5-fluorouridine; AID 504467, 2011; 330,000 compounds, 2.3% hits; Potency, µM (titrated, usually from 46.1 µM), without a hit: at the top dose activity change, negative = inhibition, hits mostly inhibitors; note: potency is the fitted concentration of half-maximal effect; nearly all actives have a fitted effect of over 55% in size
#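 In this reporter screen, reduction of luminescence relative to DMSO vehicle indicated activity. Compounds and 5-fluorouridine were added together to 2,000 cells per well, incubated for 16 hr at 37 °C, then developed with ONE-Glo.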
# TDP1 cell CPT: qHTS for Inhibitors of human tyrosyl-DNA phosphodiesterase 1 (TDP1): qHTS in cells in presence of CPT | Potency, µM (series often up to 46.2 µM), for the others: top-dose activity change, negative = growth inhibition, actives largely listed as inhibitors | AID 686979, 2013 | chicken DT40 Tdp1-/-;hTDP1 cells + 20 nM CPT, ATP luminescence, 48 h | 420,000 compounds, 12% hits; note: potency is the fitted concentration of half-maximal effect; nearly all actives have a fitted effect of over 55% in size
#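 Chicken DT40 Tdp1-/- cells complemented with human TDP1, 400 cells/well, exposed to compounds plus 20 nM camptothecin for at least 48 h at 37 C; viability read as ATP content by CellTiter-Glo luminescence.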
# VP16 counter: VP16 counterscreen qHTS for inhibitors of ROR gamma transcriptional activity. Potency, µM (series often up to 53.6 µM), without a hit: at the top dose activity, negative = inhibition, usual class: inhibitors. 310,000 compounds, 3.5% hits. Drosophila S2 Gal4-VP16 UAS-luciferase, luminescence, 20 h. AID 2546, 2010;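 note: Gal4-VP16 expression switched on by copper sulfate through the metallothionein promoter; potency is the fitted concentration of half-maximal effect; nearly all actives have a fitted effect of over 50% in size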
# RORg inh: qHTS for inhibitors of ROR gamma transcriptional activity. Nuclear receptor ROR-gamma (Mus musculus), P51450. Drosophila S2 Gal4-RORgamma UAS-luciferase reporter, 20 h. Potency, µM (series often up to 53.6 µM), without a hit: at the highest dose activity change, negative = inhibition, actives largely listed as inhibitors. 310,000 compounds, 5.4% hits. AID 2551, 2010; note: potency is the fitted concentration of half-maximal effect; nearly all actives have a fitted effect of over 60% in size
# Target sequence (P51450 whole entry, looked up, the tested form may be a part): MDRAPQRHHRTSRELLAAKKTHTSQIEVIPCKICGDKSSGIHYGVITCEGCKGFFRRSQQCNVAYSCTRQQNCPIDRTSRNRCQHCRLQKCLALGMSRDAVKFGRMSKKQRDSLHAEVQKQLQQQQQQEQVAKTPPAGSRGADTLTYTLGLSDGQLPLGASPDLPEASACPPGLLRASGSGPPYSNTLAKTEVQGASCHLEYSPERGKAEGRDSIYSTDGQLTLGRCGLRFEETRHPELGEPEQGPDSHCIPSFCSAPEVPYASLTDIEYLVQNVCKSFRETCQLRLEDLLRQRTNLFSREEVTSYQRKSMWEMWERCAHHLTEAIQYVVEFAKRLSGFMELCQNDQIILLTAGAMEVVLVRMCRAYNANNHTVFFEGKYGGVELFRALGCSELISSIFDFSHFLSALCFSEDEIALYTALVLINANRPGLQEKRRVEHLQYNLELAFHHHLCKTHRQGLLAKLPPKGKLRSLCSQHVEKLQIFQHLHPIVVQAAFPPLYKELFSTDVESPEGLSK
#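 Luciferase reporter read in Schneider cells carrying Gal4-RORγ (mouse) and UAS-Photinus luciferase; cells given compound 1 h before 700 uM copper sulfate induction, then incubated 20 h at ambient temperature.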
# TDP1 cell noCPT: qHTS for Inhibitors of human tyrosyl-DNA phosphodiesterase 1 (TDP1): qHTS in cells in absence of CPT; DT40 Tdp1-/- hTDP1 cells, no CPT, ATP luminescence, 48 h; Potency, µM (series often up to 46.2 µM), for inactives: at the highest dose activity change, negative = growth inhibition, hits mostly inhibitors; 420,000 compounds, 15% hits; note: potency is the fitted concentration of half-maximal effect; nearly all actives have a fitted effect of over 55% in size
#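 Chicken DT40 Tdp1-/- cells stably complemented with human TDP1 were seeded at 400 cells/well with DMSO in place of 20 nM camptothecin. After compound pinning, cells grew at least 48 hr at 37 °C; viability read by CellTiter-Glo luminescence.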
# * marks the source's active call; other numbers are inactive results; ? = inconclusive; nt = no result shown; [ ] = dose if it differs, or a comment. The list is not random: actives were taken first. Their share in the collection is about 21%. Unless noted, calls come from the whole dose curve; as a rule, active = well fitted curve in the direction sought with a large enough effect; inconclusive = small, poorly fitted or top-dose-only effect, or another doubt; inactive = no such curve, though single readings can be large; an effect the other way counts as inactive or inconclusive. % is set by controls: 0 for no effect and ±100 for the full control effect.
SMILES,IL-1B inflam inh,ELG1 repair inh,TDP1 cell CPT,VP16 counter,RORg inh,TDP1 cell noCPT
O=C(CCCCCNC(=O)c1ccccc1)N/N=C/c1ccccc1O,23.3,?,-1.3%,20µM*,6.31µM*,-14.0%
O=C(Nc1ccncc1)c1ccc(NS(=O)(=O)c2ccc3[nH]c(=O)[nH]c3c2)cc1,8.6,-3.6%,-2.2%,-2.8%,29.4%,-1.6%
Cc1cc(C)cc(NC(=O)CCn2c(=O)c3cccn3c3ccccc32)c1,20.3,-15.2%,5.8µM*,2.6%,6.2%,8.2µM*
CCCOC(=O)CSc1nc(N2CCOCC2)c2c(c1C#N)CC(C)(C)OC2,15.8,?,1.2%,8.1%,13.5%,-0.8%
CC(C)(C)c1cc(OC(=O)C2CCCC2)ccc1O,?,-32.9%,5.17µM*,11.2µM*,?,3.66µM*
CCOC(=O)C1CCCN(C(=O)c2ccc(C(F)(F)F)nc2C)CC1 (stereo unspecified),17.2,nt,10.6%,nt,nt,-2.1%
CCOc1ccc(C(=O)C2CCN(CC(=O)Nc3ccccc3N3CCOCC3)CC2)cc1,-25.1,20.6µM*,16.4µM*,?,3.8%,18.4µM*
COc1ccc(-c2cc(C(=O)Nc3ccccc3N3CCOCC3)c3ccccc3n2)cc1OC,-51.8*,11.6µM*,7.31µM*,-0.7%,24.9%,4.61µM*
COc1ccc([C@H]2CC(=O)C=C(c3ccc(-c4ccccc4)cc3)C2)cc1OC,26.9,16.9%,-14.4%,nt,nt,-21.2%
COc1ccc(C(CCNCc2ccc(OC(C)C)cc2)c2ccccc2OC)cc1 (stereo unspecified),-88.8*,?,23.1µM*,?,?,16.4µM*
Cc1nc2cc(NC(=O)c3ccc([N+](=O)[O-])s3)ccc2s1,-6.3,?,2.91µM*,-14.2%,-37.1%,5.17µM*
CCN(CC)CCOc1ccc(/C(=C(/Cl)c2ccccc2)c2ccccc2)cc1,?,-12.9%,23.1µM*,?,?,23.1µM*
O=C(O)CCCNS(=O)(=O)c1ccc(NCc2ccccc2)c(C(=O)O)c1,-6.7,6.5%,2.2%,-0.1%,-18.8%,8.6%
NS(=O)(=O)c1ccc(NC(=O)c2ccc(-c3ccccc3)cc2)cc1,25.8,-3.0%,-8.9%,-9.8%,-1.0%,-6.2%
COCC1C2CC[C@H]3C(OCc4ccc(F)cc4C(F)(F)F)OC[C@]4(C)[C@H]3C2=C(CN4C(=O)OC(C)(C)C)[C@H](C)C1COC (stereo partly specified),nt,nt,nt,6.4%,-0.4%,nt
O=C(Nc1ccccn1)c1ccc(Br)s1,-64.1*,?,1.1%,2.0%,36.8%[1.91 µM],-17.2%
O=C(Nc1ccc(Cl)cc1)c1ccc(CN2CCc3ccccc3C2)cc1,-10.1,?,?,?,?,-11.4%
N#C/C(=C\c1cc2c(cc1Br)OCO2)c1ccc(C(=O)O)cc1,35.8,-9.6%,-8.5%,-10.0%,6.1%,13.4%
COc1ccc(-c2oc3ccc(N4CCOCC4)cc3c2C#Cc2ccc(N)cc2)cc1,46.6,nt,7.31µM*,nt,nt,6.51µM*
N#C/C(=C/c1cccs1)c1nc2ccccc2[nH]1,9.4,?,?,-21.0%,?,?
Cc1cc(SCc2ccccc2Cl)nc(=O)[nH]1,13.1,3.4%,6.5%,2.3%,19.5%,7.2%
CC1(C)CC(=O)C(C=Nc2ccc(O)c(N=CC3=C(O)CC(C)(C)CC3=O)c2)=C(O)C1,6.6,-8.9%,16.4µM*,-0.9%,-14.1%,?
Cc1ccc(/C(N)=N/OC(=O)Cc2ccccc2)cc1,7.7,?,8.7%,0.4%,36.4%,1.4%
O=C(Nc1cccc(S(=O)(=O)N2CCCC2)c1)[C@@H]1O[C@H](CO)[C@@H](O)[C@H]1O,-76.1*,nt,5.4%,nt,nt,-0.5%
CCOC(=O)/C=C/c1cccc(C)c1O,1.7,nt,-14.8%,nt,nt,?
SMILES,IL-1B inflam inh,ELG1 repair inh,TDP1 cell CPT,VP16 counter,RORg inh,TDP1 cell noCPT
Nc1nnc(SCC(=O)Nc2nnc(-c3ccccc3)o2)s1,-22.8,-4.8%,1.4%,nt,nt,-4.1%
CCCCCNC(=O)C(c1ccccc1)n1c(=O)c(-c2cc3ccccc3[nH]2)nc2ccccc21 (stereo unspecified),40.5,nt,?,nt,nt,?
COc1cccc(C(=O)NN2c3ccccc3CCc3ccccc32)c1,9.5,?,20.6µM*,?,?,10.3µM*
N#Cc1ccccc1Oc1ccccc1C=O,24.7,3.2%,?,-1.9%,-20.3%,16.4µM*
Cc1cc(C)nc(N2CCCC(C(=O)Nc3nc4ccc(S(C)(=O)=O)cc4s3)C2)n1 (stereo unspecified),-15.7,16.4µM*,?,nt,-6.6%[0.365 µM],?
O=C(NNC(=O)c1ccc2ccccc2c1O)c1cccs1,-7.8,?,17.7%,?,15.8µM*,?
O=C(NCCN1CCOCC1)c1sc2ccccc2c1Cl,20.0,?,7.1%,27.6%,-11.5%,?
COc1ccc(Cc2nc3ccc(C(=O)NCCc4ccncc4)cc3o2)cc1OC,0.0,?,-28.2%,-9.4%,-1.6%,-27.9%
CC(=O)N(Cc1ccccc1)Cc1nc2sc(C)c(C)c2c(=O)[nH]1,94.7,-6.8%,7.0%,3.8%,3.2%,13µM*
Cc1ccc(-c2cc3c(nn2)-c2ccccc2C3=O)cc1,3.0,?,16.4µM*,2µM*,1.12µM*,23.1µM*
Cc1ccc(S(=O)(=O)c2c(C)nn(-c3ccccc3)c2OC(=O)c2ccccc2F)cc1,nt,nt,-14.6%,nt,nt,?
CCCC(C)(C)C(=O)Nc1ccc(Cl)cc1,nt,nt,nt,0.7%,-18.1%,nt
CC(=O)Nc1cccc(-c2cc(NC(C)=O)c3ncc(-c4ccc(F)cc4)n3c2)c1,22.4,nt,?,nt,nt,14.6µM*
COc1ccc(OC)c(NC(=O)CCc2c(C)nc3c(-c4ccccc4)c(C)nn3c2C)c1,nt,nt,?,nt,nt,20.6µM*
Cc1ccc(CNC(=O)c2ccccc2SCC(=O)NCC2CCCCC2)cc1,0.0,?,?,7.1%,41.2%,?
CC1(C(=O)NCCc2ccccc2)Cc2c(-c3cccc(C(N)=O)c3)ccnc2O1 (stereo unspecified),29.1,nt,?,nt,nt,18.4µM*
